The values below come from PubChem BioAssay (NCI).

Common to all, as to experiment: NCI-60 one-dose screen, 48 h (100 = growth as untreated, 0 = no growth, -100 = all killed)
Assay [1] has as its system DU-145 prostate.
For assay [2], the system named is K-562 leukemia.
In assay [3] the test system is MALME-3M melanoma.
The subject of assay [4] is MDA-MB-231 breast.
In assay [5] the test system is RXF 393 renal.
For assay [6], the system named is SF-268 CNS.
In assay [7] the test system is SF-295 CNS.
The subject of assay [8] is SF-539 CNS.
Assay [9] deals with UACC-257 melanoma.
Assay [10] relates to M14 melanoma.

Each structure is given as a SMILES string. Values joined by “and” are separate entries in the source; they are usually repeats but may differ in a detail not shown here. Identical values can stand only once. The panel holds about 83,000 compounds, 20% with a hit somewhere; the sample as a whole holds those more often.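 A percent growth of 40 corresponds to 60% growth inhibition; 0 means no net growth; -100 means all cells died. Active threshold: below 10.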 Active and inactive are the calls of the source.

With `O=C(N=Nc1c(O)[nH]c2ccccc12)Nc1ccccc1Cl`, the growth in assay [1] (10 µM unless noted) is 98.8% (inactive); in [2] (10 µM unless noted), 88.1% (inactive); in [3] (10 µM unless noted) it was 96.9% (inactive); in assay [4] (10 µM unless noted) it was 85.1% (inactive); in assay [5] (10 µM unless noted), 101% (inactive); in assay [6] (10 µM unless noted), 96.8% (inactive). Further, the growth in [7] (10 µM unless noted) was 94.1% (inactive); in assay [8] (10 µM unless noted) it was 95.7% (inactive); in [9] (10 µM unless noted) it was 92% (inactive); in assay [10] (10 µM unless noted), 94.7% (inactive).

In the case of `CC(=O)/C=C/c1ccc(OCc2ccc(Cl)cc2)cc1`, the growth in assay [1] (10 µM) is 96.6% (inactive); in [1] (100 µM) it was 52.9% (inactive); in assay [2] (10 µM), 79.1% (inactive); in assay [2] (100 µM), 26.1% (inactive); in [3] (10 µM), 110% (inactive); in assay [3] (100 µM) it was -1.84% (active). Besides, the growth is 117% (inactive) in assay [4] (10 µM); 9.42% (active) in assay [4] (100 µM); 105% (inactive) in [5] (10 µM); 55.5% (inactive) in [5] (100 µM); 101% (inactive) in assay [6] (10 µM); 52.3% (inactive) in assay [6] (100 µM). The growth in assay [7] (10 µM) is 99.1% (inactive); in assay [7] (100 µM), 39.9% (inactive); in assay [8] (10 µM), 109% (inactive); in [8] (100 µM) it was 44.4% (inactive); in assay [9] (10 µM) it was 86.6% (inactive); in [9] (100 µM) it was -1.1% (active). The results for the growth in assay [10] (10 µM) and in assay [10] (100 µM) were 98.2% (inactive) and 36.1% (inactive), respectively.

With `Cc1c(C(C)(C)O)cn2ncnc(Oc3ccc(NC(=O)Nc4ccc(Cl)c(C(F)(F)F)c4)cc3)c12`, the growth in [1] (10 µM unless noted) was 57.6% (inactive); in assay [2] (10 µM unless noted), 14.9% (inactive); in [3] (10 µM unless noted) it was 51.2% (inactive); in assay [4] (10 µM unless noted), 32.2% (inactive); in assay [5] (10 µM unless noted) it was 39% (inactive); in assay [6] (10 µM unless noted) it was 45.3% (inactive). For the same compound, the growth is 16% (inactive) in assay [7] (10 µM unless noted), 25.9% (inactive) in assay [8] (10 µM unless noted), 66.5% (inactive) in assay [9] (10 µM unless noted) and 36.7% (inactive) in [10] (10 µM unless noted).

As for `O=C(/C=C\c1ccc(Cl)c(Cl)c1)c1ccccc1`, the growth in assay [1] (10 µM unless noted) is 84.3% (inactive) and 109% (inactive); in assay [2] (10 µM unless noted) it was 32.7% (inactive) and 95.9% (inactive); in [3] (10 µM unless noted), 104% (inactive) and 115% (inactive); in assay [4] (10 µM unless noted), 108% (inactive) and 99.7% (inactive); in assay [5] (10 µM unless noted) it was 86.3% (inactive) and 110% (inactive); in [6] (10 µM unless noted), 98.4% (inactive) and 103% (inactive). In addition, the growth in [7] (10 µM unless noted) is 97.5% (inactive) and 99.2% (inactive); in assay [8] (10 µM unless noted), 111% (inactive) and 110% (inactive); in assay [9] (10 µM unless noted), 97.7% (inactive); in assay [10] (10 µM unless noted), 97.2% (inactive) and 115% (inactive).

With `COc1ccc(C(=O)/C=C/c2ccc(OCc3ccc(Cl)cc3)cc2)cc1OC`, the growth in [1] (10 µM) was 95.2% (inactive); in assay [1] (100 µM) it was 14.9% (inactive); in assay [2] (10 µM), 67.9% (inactive); in [2] (100 µM), 52.2% (inactive); in assay [3] (10 µM) it was 110% (inactive); in assay [3] (100 µM), -19.5% (active). In addition, the growth in assay [4] (10 µM) was 110% (inactive); in [4] (100 µM), -22.5% (active); in assay [5] (10 µM) it was 110% (inactive); in [5] (100 µM), -2.05% (active); in assay [6] (10 µM), 100% (inactive); in [6] (100 µM) it was 14% (inactive). The growth in assay [7] (10 µM) is 98.4% (inactive); in assay [7] (100 µM) it was 16.2% (inactive); in assay [8] (10 µM), 106% (inactive); in assay [8] (100 µM) it was 32.5% (inactive); in assay [9] (10 µM), 94.3% (inactive); in assay [9] (100 µM) it was 35.4% (inactive). In addition, the growth in assay [10] (10 µM) is 95.9% (inactive); in assay [10] (100 µM), 54.4% (inactive).

In the case of `CC(=O)/C=C/c1ccc(N(CCO)Cc2ccc(C(C)(C)C)cc2)cc1`, the growth was 78% (inactive) in [1] (10 µM); -99.7% (active) in [1] (100 µM); 54.6% (inactive) in assay [2] (10 µM); -49.3% (active) in assay [2] (100 µM); 84.5% (inactive) in assay [3] (10 µM); -85.8% (active) in [3] (100 µM). For the same compound, the growth in [4] (10 µM) was 77.5% (inactive); in assay [4] (100 µM), -90.4% (active); in assay [5] (10 µM) it was 87.5% (inactive); in assay [5] (100 µM), -75.9% (active); in [6] (10 µM), 78.9% (inactive); in [6] (100 µM) it was -82.2% (active). Further, the growth in [7] (10 µM) is 63.5% (inactive); in assay [7] (100 µM), -84.9% (active); in assay [8] (10 µM) it was 86.9% (inactive); in [8] (100 µM) it was -96.4% (active); in assay [9] (10 µM), 80.8% (inactive); in [9] (100 µM), -79.5% (active). Further, the growth was 69.4% (inactive) in assay [10] (10 µM) and -84.9% (active) in assay [10] (100 µM).

As for `CCCCCCNC(=O)Oc1ccc(/C(=C(/CC)Cc2ccccc2)c2ccc(OCCCN(C)C)cc2)cc1`, the growth was 89.4% (inactive) in assay [1] (10 µM unless noted); 7.11% (active) in assay [2] (10 µM unless noted); 83.3% (inactive) in assay [3] (10 µM unless noted); 67.5% (inactive) in [4] (10 µM unless noted); 80.3% (inactive) in [5] (10 µM unless noted); 80.8% (inactive) in assay [6] (10 µM unless noted). Moreover, the growth in assay [7] (10 µM unless noted) was 116% (inactive); in assay [8] (10 µM unless noted), 99.1% (inactive); in [9] (10 µM unless noted), 80.8% (inactive); in assay [10] (10 µM unless noted), 85.2% (inactive).

Regarding `COc1ccc2c(O)c(/C=C3\N=Nc4nc(C)ccc43)oc2c1CC1CCNCC1`, the growth is 87.9% (inactive) in [1] (10 µM unless noted); 49.3% (inactive) in assay [2] (10 µM unless noted); 19.1% (inactive) in assay [3] (10 µM unless noted); 34.6% (inactive) in assay [4] (10 µM unless noted); -0.196% (active) in assay [5] (10 µM unless noted); 67.4% (inactive) in assay [6] (10 µM unless noted). Besides, the growth was 90% (inactive) in assay [7] (10 µM unless noted), 55.9% (inactive) in assay [8] (10 µM unless noted), 74.5% (inactive) in [9] (10 µM unless noted) and 35.4% (inactive) in [10] (10 µM unless noted).

On to `CCC(=C(c1ccc(OCCCN(C)C)cc1)c1ccc(OCCCN(C)C)cc1)c1ccc(Cl)cc1`, for which the growth in assay [1] (10 µM unless noted) was -90.8% (active); in assay [2] (10 µM unless noted), 0.345% (active); in [3] (10 µM unless noted), -79.6% (active); in [4] (10 µM unless noted), -85% (active); in assay [5] (10 µM unless noted), -82.7% (active); in assay [6] (10 µM unless noted), -78.3% (active). Further, the growth in assay [7] (10 µM unless noted) was -87.4% (active); in assay [8] (10 µM unless noted) it was -93.2% (active); in assay [9] (10 µM unless noted) it was -77.1% (active); in [10] (10 µM unless noted) it was -83.5% (active).

For the compound `CN1CCN(CCCN2c3ccccc3Sc3ccc(Cl)cc32)CC1`, the growth is 91% (inactive) and 104% (inactive) in [1] (10 µM unless noted); 42.3% (inactive) and 39.7% (inactive) in assay [2] (10 µM unless noted); 91.6% (inactive) in [3] (10 µM unless noted); 70.7% (inactive) and 55.1% (inactive) in assay [4] (10 µM unless noted); 47% (inactive) and 63% (inactive) in assay [5] (10 µM unless noted); 82.3% (inactive) and 88.2% (inactive) in assay [6] (10 µM unless noted). Also, the growth in assay [7] (10 µM unless noted) is 85.7% (inactive) and 82.5% (inactive); in assay [8] (10 µM unless noted), 85.1% (inactive); in assay [9] (10 µM unless noted) it was -34.7% (active) and 53.2% (inactive); in [10] (10 µM unless noted), -53.2% (active) and 63.3% (inactive).
